Columns and labels:
Experiment in all cases: DAPPL (digital affinity profiling via proximity ligation, sequencing); 10 mM Tris-HCl pH 7.5, 50 mM NaCl, 1 mM DTT, 4% glycerol, room temperature, 30 min; GST-TFs on glutathione beads, 16-mer random dsDNA library, 0.1% formaldehyde crosslink after washing; high values mean tight binding
Conditions in all cases: protein: recombinant; tags: N-terminal GST; dsDNA, one strand shown
GABPA = molecular target: T1, GABPA (Homo sapiens, UniProt Q06546 1-454)
T1 sequence: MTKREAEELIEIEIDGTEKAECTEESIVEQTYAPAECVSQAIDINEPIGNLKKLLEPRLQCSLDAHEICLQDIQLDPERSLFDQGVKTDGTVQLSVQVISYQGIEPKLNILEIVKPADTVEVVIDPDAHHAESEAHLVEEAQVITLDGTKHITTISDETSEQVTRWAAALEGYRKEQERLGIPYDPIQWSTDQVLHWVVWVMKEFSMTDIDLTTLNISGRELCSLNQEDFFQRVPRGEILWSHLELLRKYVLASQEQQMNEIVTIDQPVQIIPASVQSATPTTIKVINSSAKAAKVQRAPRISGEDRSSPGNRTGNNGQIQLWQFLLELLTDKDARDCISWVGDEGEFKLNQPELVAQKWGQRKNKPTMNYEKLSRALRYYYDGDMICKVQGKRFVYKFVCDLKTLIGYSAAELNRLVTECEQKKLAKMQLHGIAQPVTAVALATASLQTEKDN
Summary of the method: (§1)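 After expression in yeast as GST fusions, human transcription factors were bound to glutathione beads, DNA-barcoded and mixed with a tag-only sample. The pools were incubated with 200 nmole of a 16-mer random double-stranded DNA library in Tris/NaCl/DTT/glycerol buffer (30 min, room temperature), washed and crosslinked with 0.1% formaldehyde. Proximity ligation with BsaI/T4 ligase ran for 1 h at 37 °C, before PCR amplification and sequencing on an Illumina NextSeq500. Binding signal is a hexamer's read frequency for a factor divided by its frequency for the tag-only sample.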

EHF = molecular target: T2, EHF (Homo sapiens, UniProt Q9NZC4 1-300)
T2 sequence: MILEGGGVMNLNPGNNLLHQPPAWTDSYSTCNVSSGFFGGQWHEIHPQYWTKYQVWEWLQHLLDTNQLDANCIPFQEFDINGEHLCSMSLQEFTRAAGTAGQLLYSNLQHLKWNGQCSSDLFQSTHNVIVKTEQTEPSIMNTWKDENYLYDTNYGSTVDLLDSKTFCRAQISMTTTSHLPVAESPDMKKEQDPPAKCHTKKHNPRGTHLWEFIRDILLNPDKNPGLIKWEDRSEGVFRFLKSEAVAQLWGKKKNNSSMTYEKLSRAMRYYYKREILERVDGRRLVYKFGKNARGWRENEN
Summary of the method: as §1

ELK3 = molecular target: T3, ELK3 (Homo sapiens, UniProt P41970 1-407)
T3 sequence: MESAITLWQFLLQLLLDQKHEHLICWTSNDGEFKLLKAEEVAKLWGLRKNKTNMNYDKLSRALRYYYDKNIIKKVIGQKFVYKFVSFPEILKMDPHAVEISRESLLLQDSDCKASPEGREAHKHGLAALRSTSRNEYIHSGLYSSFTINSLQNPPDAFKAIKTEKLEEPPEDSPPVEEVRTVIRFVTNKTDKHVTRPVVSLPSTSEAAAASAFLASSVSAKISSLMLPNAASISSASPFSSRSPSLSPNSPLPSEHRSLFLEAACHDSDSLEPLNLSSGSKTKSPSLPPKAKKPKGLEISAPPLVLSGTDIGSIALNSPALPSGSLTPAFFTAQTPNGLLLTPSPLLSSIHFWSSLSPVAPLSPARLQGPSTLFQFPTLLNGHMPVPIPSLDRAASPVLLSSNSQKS
Summary of the method: as §1

ETV5 = ETV5 (Homo sapiens, UniProt P41161 1-510)
Chain of ETV5 (P41161 whole entry): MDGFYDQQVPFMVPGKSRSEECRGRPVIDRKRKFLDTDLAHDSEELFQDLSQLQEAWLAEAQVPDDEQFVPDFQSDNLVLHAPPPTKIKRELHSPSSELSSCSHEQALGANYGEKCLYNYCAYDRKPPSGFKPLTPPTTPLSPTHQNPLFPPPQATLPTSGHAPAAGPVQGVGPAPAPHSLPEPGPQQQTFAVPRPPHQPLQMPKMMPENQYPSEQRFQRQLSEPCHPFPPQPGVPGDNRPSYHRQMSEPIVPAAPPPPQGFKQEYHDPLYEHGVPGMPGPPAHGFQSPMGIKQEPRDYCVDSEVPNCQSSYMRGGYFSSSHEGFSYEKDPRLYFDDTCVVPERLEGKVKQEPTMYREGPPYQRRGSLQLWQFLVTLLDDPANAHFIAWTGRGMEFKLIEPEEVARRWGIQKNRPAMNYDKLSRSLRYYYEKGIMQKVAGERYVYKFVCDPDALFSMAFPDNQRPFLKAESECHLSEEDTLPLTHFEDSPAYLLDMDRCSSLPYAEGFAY
Summary of the method: as §1

ELF3 = molecular target: T4, ELF3 (Homo sapiens, UniProt P78545 1-371)
T4 sequence: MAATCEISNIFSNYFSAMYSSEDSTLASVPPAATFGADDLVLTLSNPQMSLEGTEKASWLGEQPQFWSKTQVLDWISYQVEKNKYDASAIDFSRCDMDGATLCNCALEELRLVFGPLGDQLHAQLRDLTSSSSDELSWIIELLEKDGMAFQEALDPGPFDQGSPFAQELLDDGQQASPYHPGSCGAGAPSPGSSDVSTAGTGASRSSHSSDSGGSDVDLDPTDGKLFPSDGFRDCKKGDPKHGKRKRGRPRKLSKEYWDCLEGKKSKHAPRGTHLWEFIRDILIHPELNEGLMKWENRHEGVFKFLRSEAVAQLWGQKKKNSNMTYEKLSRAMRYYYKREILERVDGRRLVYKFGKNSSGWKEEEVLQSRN
Summary of the method: as §1

ETV1 = ETV1 (Homo sapiens, UniProt P50549 1-477)
Chain of ETV1 (P50549 whole entry): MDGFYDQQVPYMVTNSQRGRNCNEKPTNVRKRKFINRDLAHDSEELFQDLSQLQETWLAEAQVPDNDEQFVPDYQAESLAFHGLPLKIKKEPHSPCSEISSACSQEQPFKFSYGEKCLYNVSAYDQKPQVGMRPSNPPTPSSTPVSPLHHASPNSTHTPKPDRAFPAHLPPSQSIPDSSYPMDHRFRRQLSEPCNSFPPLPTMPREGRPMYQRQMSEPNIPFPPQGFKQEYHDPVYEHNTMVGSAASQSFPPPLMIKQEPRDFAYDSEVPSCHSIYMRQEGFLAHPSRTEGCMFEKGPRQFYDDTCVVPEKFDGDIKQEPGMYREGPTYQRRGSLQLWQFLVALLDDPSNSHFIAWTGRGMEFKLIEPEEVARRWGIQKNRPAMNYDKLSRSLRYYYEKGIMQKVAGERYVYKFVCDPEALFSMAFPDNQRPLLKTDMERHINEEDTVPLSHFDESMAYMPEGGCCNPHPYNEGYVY
Summary of the method: as §1

ERF = molecular target: T5, ERF (Homo sapiens, UniProt P50548 1-548)
T5 sequence: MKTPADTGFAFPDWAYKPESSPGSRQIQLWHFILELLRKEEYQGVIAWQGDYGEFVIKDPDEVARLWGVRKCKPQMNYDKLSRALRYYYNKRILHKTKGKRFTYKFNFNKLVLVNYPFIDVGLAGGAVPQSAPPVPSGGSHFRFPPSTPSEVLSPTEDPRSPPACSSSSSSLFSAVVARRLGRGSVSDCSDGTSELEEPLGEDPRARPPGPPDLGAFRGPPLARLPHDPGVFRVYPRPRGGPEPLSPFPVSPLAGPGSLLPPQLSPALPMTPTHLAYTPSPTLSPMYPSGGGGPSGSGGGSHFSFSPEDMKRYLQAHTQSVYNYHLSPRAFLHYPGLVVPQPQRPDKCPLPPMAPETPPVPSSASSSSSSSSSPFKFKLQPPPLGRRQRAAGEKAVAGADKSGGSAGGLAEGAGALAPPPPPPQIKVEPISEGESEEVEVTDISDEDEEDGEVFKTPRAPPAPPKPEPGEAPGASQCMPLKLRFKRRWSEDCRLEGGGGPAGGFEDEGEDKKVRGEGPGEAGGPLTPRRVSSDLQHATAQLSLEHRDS
Summary of the method: as §1

ETS2 = molecular target: T6, ETS2 (Homo sapiens, UniProt P15036 1-469)
T6 sequence: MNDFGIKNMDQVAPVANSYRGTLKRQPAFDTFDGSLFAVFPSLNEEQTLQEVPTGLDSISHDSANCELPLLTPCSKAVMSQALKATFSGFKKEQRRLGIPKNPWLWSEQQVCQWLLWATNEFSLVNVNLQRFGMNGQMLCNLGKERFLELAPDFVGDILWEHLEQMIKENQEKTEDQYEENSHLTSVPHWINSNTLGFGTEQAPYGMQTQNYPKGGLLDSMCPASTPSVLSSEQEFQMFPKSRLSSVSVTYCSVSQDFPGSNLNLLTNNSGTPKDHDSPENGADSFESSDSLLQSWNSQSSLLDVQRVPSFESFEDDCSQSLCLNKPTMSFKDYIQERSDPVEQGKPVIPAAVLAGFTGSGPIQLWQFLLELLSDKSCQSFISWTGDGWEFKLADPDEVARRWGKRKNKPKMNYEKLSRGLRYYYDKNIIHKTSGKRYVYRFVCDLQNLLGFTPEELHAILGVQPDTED
Summary of the method: as §1

ETV3 = molecular target: T7, ETV3 (Homo sapiens, UniProt P41162-2 1-143)
T7 sequence: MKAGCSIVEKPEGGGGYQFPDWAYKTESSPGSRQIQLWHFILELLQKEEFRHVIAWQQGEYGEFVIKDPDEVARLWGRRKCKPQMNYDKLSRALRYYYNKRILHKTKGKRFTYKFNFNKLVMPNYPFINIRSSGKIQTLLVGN
Summary of the method: as §1

ETV6 = ETV6 (Homo sapiens, UniProt P41212 1-452)
Chain of ETV6 (P41212 whole entry): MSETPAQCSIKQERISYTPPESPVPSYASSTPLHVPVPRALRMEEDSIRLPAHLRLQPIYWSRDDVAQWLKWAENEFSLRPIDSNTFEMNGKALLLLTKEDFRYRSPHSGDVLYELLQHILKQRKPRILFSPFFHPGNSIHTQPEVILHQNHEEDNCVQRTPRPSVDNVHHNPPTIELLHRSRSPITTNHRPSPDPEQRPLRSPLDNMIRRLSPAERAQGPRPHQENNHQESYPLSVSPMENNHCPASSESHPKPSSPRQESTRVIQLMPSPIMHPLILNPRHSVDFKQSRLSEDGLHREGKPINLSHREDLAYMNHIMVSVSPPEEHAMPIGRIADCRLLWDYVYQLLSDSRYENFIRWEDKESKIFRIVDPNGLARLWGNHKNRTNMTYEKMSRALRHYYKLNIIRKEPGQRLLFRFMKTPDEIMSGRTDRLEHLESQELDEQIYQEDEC
Summary of the method: as §1

Question: AGTAAA was tested. Which binding signal (GABPA) did it give?
Answer: 1.02 fold enrichment (6-mer frequency, TF over GST control)

Question: What about the binding signal (EHF) of the same sequence?
Answer: 1.03 fold enrichment (6-mer frequency, TF over GST control)

Question: And the binding signal (ELK3)?
Answer: 1.06 fold enrichment (6-mer frequency, TF over GST control)

Question: And the binding signal (ETV5)?
Answer: 1.05 fold enrichment (6-mer frequency, TF over GST control)

Question: What about the binding signal (ELF3) of the same sequence?
Answer: 1.08 fold enrichment (6-mer frequency, TF over GST control)

Question: What about the binding signal (ETV1) of the same sequence?
Answer: 1.04 fold enrichment (6-mer frequency, TF over GST control)

Question: And the binding signal (ERF)?
Answer: 1.01 fold enrichment (6-mer frequency, TF over GST control)

Question: And the binding signal (ETS2)?
Answer: 1.02 fold enrichment (6-mer frequency, TF over GST control)

Question: And the binding signal (ETV3)?
Answer: 1.03 fold enrichment (6-mer frequency, TF over GST control)

Question: And the binding signal (ETV6)?
Answer: 1.11 fold enrichment (6-mer frequency, TF over GST control)

Question: CATAAG was tested. Which binding signal (ETV5) did it give?
Answer: 1 fold enrichment (6-mer frequency, TF over GST control)

Question: What about the binding signal (ERF) of the same sequence?
Answer: 1 fold enrichment (6-mer frequency, TF over GST control)
